An excerpt weighted towards active compounds, which were near 17% of everything screened.
DT40 TDP1 CPT = growth inhibition of DT40 Tdp1-/-;hTDP1 cells with camptothecin (screen for TDP1 inhibitors). chicken DT40 Tdp1-/-;hTDP1 cells + 20 nM CPT, ATP luminescence, 48 h. hit rate 12% among 420,000. AID 686979. Potency, µM (titrated, usually from 46.2 µM), for inactives: at the highest dose activity change, negative = growth inhibition, usual class: inhibitors; further: on the % scale 0 is the no-effect control and ±100 the full control effect; nearly all actives have a fitted effect of over 55% in size
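Chicken DT40 Tdp1-/- cells complemented with human TDP1, 400 cells/well, exposed to compounds plus 20 nM camptothecin for at least 48 h at 37 C; viability read as ATP content by CellTiter-Glo luminescence.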
HepG2 viability = kills HepG2 cells in TGF-b inhibitor counter-screen; HepG2 CAGA-GFP viability, ATP luminescence, 18 h; Potency, µM (doses to about 46.1 µM), without a hit: at the highest dose activity change, negative = cytotoxicity, most hits filed as cytotoxic; hit rate 0.76% among 410,000; AID 588856
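CellTiter-Glo luminescence gave cytotoxicity after 18 hours at 37 degrees C. The cells were HepG2 CAGA-GFP in 1% FBS DMEM, stimulated with 500 pg/mL TGF-beta after compound addition. %Activity was normalised to no-cell wells (complete cell-killing) and DMSO (no toxicity), and curves were fitted and classified.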
HT1080 IDH1KD tx = HT-1080 IDH1 knockdown cell toxicity (counter line) | AID 686971 | Potency, µM (series often up to 46.1 µM), without a hit: top-dose activity, negative = toxicity, most hits filed as cytotoxic | hit rate 2% among 360,000 | HT-1080 IDH1 knockdown viability, ATP luminescence, 48 h;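 further: 0% = DMSO wells and -100% = cell-free medium wells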
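Knockdown cells (IDH1KD HT-1080) received compounds 2 h after plating at 750 cells/well and were kept 48 h at 37 °C in 5% FBS RPMI. A CellTiter-Glo luminescence read gave % activity for curve fitting.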
HT1080NT lethal = kills 2HG-producing HT-1080-NT fibrosarcoma cells; hit rate 1.6% among 360,000; HT-1080-NT fibrosarcoma viability, CellTiter-Glo ATP luminescence, 48 h; Potency, µM (series often up to 46.1 µM), for the others: top-dose activity, negative = less viability, usual class: cytotoxic;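 further: NT is the 2HG producing partner of a matched IDH1 knockdown line; 0% = DMSO-treated cells and -100% = media-only wells without cells; nearly all actives have a fitted effect of over 55% in size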
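Fibrosarcoma NT cells, 750 per well in 5% FBS RPMI, were exposed to compound for 48 hours. Viability: CellTiter-Glo luminescence.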
TGFb inhibitor = TGF-b pathway inhibition; HepG2 CAGA-GFP TGF-b/SMAD3 reporter, GFP fluorescence, 18 h; TGF-beta stimulated, 500 pg/mL final; Potency, µM (top dose mostly 46.1 µM), for inactives: top-dose activity, negative = inhibition, actives largely listed as inhibitors; hit rate 1.2% among 410,000; further: on the % scale 0 is the no-effect control and ±100 the full control effect; nearly all actives have a fitted effect of over 65% in size
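Smad-responsive CAGA-GFP expression was quantified in HEPG2 cells exposed to compounds and 500 pg/mL final TGF-beta for 18 h at 37 degrees C; unstimulated wells defined full inhibition.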
DT40 TDP1 no CPT = qHTS for Inhibitors of human tyrosyl-DNA phosphodiesterase 1 (TDP1): qHTS in cells in absence of CPT; DT40 Tdp1-/- hTDP1 cells, no CPT, ATP luminescence, 48 h; Potency, µM (top dose mostly 46.2 µM), inactives show at the top dose activity change, negative = growth inhibition, actives largely listed as inhibitors; hit rate 15% among 420,000; AID 686978, 2013; further: on the % scale 0 is the no-effect control and ±100 the full control effect; nearly all actives have a fitted effect of over 55% in size
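Seeded 400 DT40-hTDP1 cells/well (vehicle DMSO, no 20 nM CPT); pinned compounds; ≥48 hr at 37 °C; CellTiter-Glo luminescence as viability measure.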
Active calls of the source: *; u = inconclusive; x = not tested or not shown; ! = not active in a repeat; [ ] = another dose, or the depositor's remark. The call rests on the fitted dose curve; in most records, active means well fitted curve in the direction sought with a large enough effect; inconclusive means small, poorly fitted or top-dose-only effect, or another doubt; inactive means no such curve, though single readings can be large; an effect the other way counts as inactive or inconclusive. Potency means the concentration at half of the fitted maximal effect.

SMILES	DT40 TDP1 CPT	HepG2 viability	HT1080 IDH1KD tx	HT1080NT lethal	TGFb inhibitor	DT40 TDP1 no CPT
Cc1ccc(NC(=O)Cn2nc(C)c3nn(-c4ccc(Cl)cc4)c(C)c3c2=O)cc1C	u	-1%	x	x	u	15µM*
Cc1nc2c(C)cccc2cc1C(=O)N/N=C/c1ccc(O)cc1	29µM*	0%	u	u	-27%	u
CCN(CC)CCCCNc1ncc2cc(-c3cc(OC)cc(OC)c3)c(NC(=O)NC(C)(C)C)nc2n1	u	14µM*	9.2µM*	16µM*	u	u
COc1ccc(N2C(=O)CC(NNc3ncc(Cl)cc3Cl)C2=O)cc1 (stereo unspecified)	15µM*	-21%	-9%	-5%	0%	15µM*
COc1cnc(-c2ccccn2)nc1N(C)C	u	-17%	5.8µM*	u	-27%	2.9µM*
COCCNC(=S)N1CCC(C(=O)c2ccc(F)cc2)CC1	-5%	-2%	0%	15%	-3%	u
COCCCNC(=O)c1c(N)n(/N=C/c2cccnc2)c2nc3ccccc3nc12	u	1%	16%	8%	3%	6.5µM*
Cc1ccccc1C(=O)N/N=C/c1cccc2ccccc12	-1%	2%	0%	2%	5%	-18%
CC(=O)NC(c1ccc(Cl)cc1Cl)c1ccc2cccnc2c1O (stereo unspecified)	3.7µM*	-4%	u	u	u	4.6µM*
Cc1cc(C2=NNC(=NCCc3ccccc3)SC2)c(C)n1CC1CCCO1 (stereo unspecified)	16µM*	-8%	-18%	u	u	u
COC(=O)[C@@]1(Cc2ccc(OC)cc2)[C@H]2c3cc(C(=O)N4CCCC4)n(Cc4ccccc4)c3C[C@H]2CN1C(=O)c1ccccc1	u	x	u	-21%	x	16µM*
NC(=O)C(C(=O)/C=C/c1ccc(Cl)cc1)=C1SCCS1	3.3µM*	-34%	u	-7%	u	8.2µM*
COc1cc(C2NC(=O)c3c(sc4c3CCN(C)C4)N2)ccc1OC(=O)c1ccccc1 (stereo unspecified)	u	-26%	x	x	3%	u
Cn1c(C(=O)Nc2cccc(Cl)c2)cc2c(=O)n(C)c3ccccc3c21	-22%	-6%	x	x	9%	15µM*
CCOC1=C2[C@@H](CN(S(=O)(=O)c3ccc(C)cc3)[C@H]2c2cccc3ccccc23)[C@H]2C(=O)N(c3ccccc3)C(=O)[C@H]2C1	1%	-6%	17%	u	-14%	-23%
CCCCN(CC)CCNC(=O)c1cc2c(=O)[nH]c3ccccc3c2n1C	15µM*!	-18%	-1%	0%	2%	16µM*!
COCCCNC(=O)c1c(N)n(-c2ccc(S(N)(=O)=O)cc2)c2nc3ccccc3nc12	-12%	1%	u	-24%	1%	-16%
O=C(NCCCN1CCCC1=O)C(=O)NCC1OCCN1S(=O)(=O)c1ccc(Cl)cc1 (stereo unspecified)	1%	-19%	1%	0%	-4%	-3%
CC(C)CCNC(=O)CN(C(=O)Cn1nnc(-c2ccccc2F)n1)c1cccc2c1CCCC2	-3%	-2%	0%	-5%	-5%	-6%
CCSc1nnc(NC(=O)c2ccc(Br)s2)s1	-25%	-5%	6%	-2%	20%	u
CC1CCN(S(=O)(=O)c2ccc([N+](=O)[O-])cc2)CC1	11%	4%	6%	0%	7%	0%
COc1cc(C)c(CN2C[C@H](Sc3ccccn3)C[C@H]2C(=O)N(C)C)cc1C	-43%	x	x	x	x	u
Cc1nn(C)c2c1c(-c1ccccc1)cc(=O)n2C(C)C(=O)NCCc1ccc(Cl)cc1 (stereo unspecified)	u	-28%	x	x	u	u
CCN1CCN(C(=O)C2CCN(c3nnc(C)c4c(C)n(-c5ccc(C)cc5)nc34)CC2)CC1	u	-20%	-6%	-6%	-32%	u
O=C(O)CCS(=O)(=O)c1cccc2cccnc12	-18%	6%	0%	1%	18%	-2%
SMILES	DT40 TDP1 CPT	HepG2 viability	HT1080 IDH1KD tx	HT1080NT lethal	TGFb inhibitor	DT40 TDP1 no CPT
Cc1noc(C)c1CSc1nc2sc3c(c2c(=O)n1C)CCCC3	12µM*	-76%	-5%	5%	16%	u
COc1ccc(NC(=O)C(=O)c2cc(C)n(-c3ccc(C)cc3)c2C)cc1Cl	u	-38%	x	x	u	8.2µM*
Cc1n[nH]c(=O)c2c(NC(=O)CSc3nc4ccccc4c(=O)n3CCCO)oc(C)c12	u	3%	-17%	-21%	-3%	u
Cc1cccc(NCc2ccc(Br)cc2)n1	u	7%	0%	-21%	7%	u
CCCN1CCc2c(sc(NC(=O)c3ccc(S(=O)(=O)N4CCN(C(=O)OCC)CC4)cc3)c2C(N)=O)C1	u	-61%	6.5µM*	7.3µM*	1%	u
Cc1ccc(-c2nn(-c3ccccc3)cc2C(=O)Nc2cccc(S(=O)(=O)NC3=NCCC3)c2)cc1	3%	0%	0%	0%	-9%	0.21µM*
O=C(Nc1ccc(C(=O)N2CCCCC2)cc1)C1=CSCCO1	-23%	-70%	u	-14%	-18%	u
CN(C)c1ccc(N/C(=N\S(=O)(=O)c2cccs2)c2ccccc2)cc1	u	-16%	-7%	-4%	-8%	6.5µM*
CS(=O)(=O)Nc1cccc(C2=NN(C(=O)c3ccccc3Cl)C(c3ccccc3O)C2)c1 (stereo unspecified)	15µM*	-3%	-11%	-13%	u	29µM*
Cc1cn2c(=O)cc(COc3ccc(Cl)cc3)nc2s1	-5%	18%	x	x	19%	0%
Cc1ccc(NC(=O)Cn2ccn(Cc3ccc(Cl)cc3)c(=O)c2=O)cc1C	-11%	-12%	x	x	-10%	5%
CCc1ccc2c(c1)c(=O)c(C(=O)c1ccc(C)cc1)cn2CC(=O)Nc1ccc2c(c1)OCCO2	-1%	-1%	x	x	-7%	1%
O=C1N=C(N2CCCCC2)S/C1=C\c1ccncc1	6%	-11%	-25%	-27%	3%	-29%
CCOc1ccc(N2C(=O)CC(N)C2=O)cc1 (stereo unspecified)	1.8µM*	-110%	-6%	1%	u	2.6µM*

Screening data: PubChem, National Center for Advancing Translational Sciences (NCATS)
